Laboratory results taken from PubChem BioAssay (NCATS).
Records with an inconclusive call do not appear. Calls of active or inactive are those of the source. The call rests on the fitted dose curve; in most records, active means well fitted curve in the direction sought with a large enough effect; inconclusive means small, poorly fitted or top-dose-only effect, or another doubt; inactive means no such curve, though single readings can be large; an effect the other way counts as inactive or inconclusive.

Tests used:
MCC-13 = assay: qHTS assay to identify novel small-molecules to repurpose for Merkel cell carcinoma treatment (AID 1296009); details: MCC and control cell lines, CellTiter-Glo viability, 72 h; series mostly up to 46 µM; further: nearly all actives have a fitted effect of over 60% in size
Summary of the method: (§1)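 Luminescence from CellTiter-Glo, read 10 min after addition at room temperature, reported viability following a 72 hr, 37 degree celsius treatment with NPC or MIPE compounds in titration; values normalized to plate controls.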

MCC-26 = assay: as above; details: MCC and control cell lines, CellTiter-Glo viability, 72 h; series mostly up to 46 µM
Summary of the method: as §1

MKL-1 = assay: as above; details: MCC and control cell lines, CellTiter-Glo viability, 72 h; series mostly up to 46 µM
Summary of the method: as §1

MKL-2 = assay: as above; details: MCC and control cell lines, CellTiter-Glo viability, 72 h; series mostly up to 46 µM
Summary of the method: as §1

UISO = assay: as above; details: MCC and control cell lines, CellTiter-Glo viability, 72 h; series mostly up to 46 µM
Summary of the method: as §1

WaGa = assay: as above; details: MCC and control cell lines, CellTiter-Glo viability, 72 h; series mostly up to 46 µM
Summary of the method: as §1

C33A = assay: Primary qHTS to identify gynecologic anti-cancer compounds using libraries of approved drugs and bioactive compounds (AID 1345084); details: Gynecologic cancer cell panel viability, ATPlite luminescence, 48 h; series mostly up to 57.5 µM; further: nearly all actives have a fitted effect of over 55% in size
Summary of the method: (§2)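 Cells, 1,000 per well, plated 16 h, then exposed 48 h at 37 C to compounds. Viability by ATPlite luminescence after 15 min at room temperature.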

CAOV3 = assay: as above; details: Gynecologic cancer cell panel viability, ATPlite luminescence, 48 h; series mostly up to 57.5 µM
Summary of the method: as §2

CASKI = assay: as above; details: Gynecologic cancer cell panel viability, ATPlite luminescence, 48 h; series mostly up to 57.5 µM
Summary of the method: as §2

Es-2 = assay: as above; details: Gynecologic cancer cell panel viability, ATPlite luminescence, 48 h; series mostly up to 57.5 µM
Summary of the method: as §2

HeLa = assay: as above; details: Gynecologic cancer cell panel viability, ATPlite luminescence, 48 h; series mostly up to 57.5 µM
Summary of the method: as §2

Hek293T = assay: as above; details: Gynecologic cancer cell panel viability, ATPlite luminescence, 48 h, control line for the selectivity index; series mostly up to 57.5 µM
Summary of the method: as §2

JEG-3 = assay: as above; details: Gynecologic cancer cell panel viability, ATPlite luminescence, 48 h; series mostly up to 57.5 µM
Summary of the method: as §2

OV90 = assay: as above; details: Gynecologic cancer cell panel viability, ATPlite luminescence, 48 h; series mostly up to 57.5 µM
Summary of the method: as §2

PA-1 = assay: as above; details: Gynecologic cancer cell panel viability, ATPlite luminescence, 48 h; series mostly up to 57.5 µM
Summary of the method: as §2

SKOV3 = assay: as above; details: Gynecologic cancer cell panel viability, ATPlite luminescence, 48 h; series mostly up to 57.5 µM
Summary of the method: as §2

Tov-21-G = assay: as above; details: Gynecologic cancer cell panel viability, ATPlite luminescence, 48 h; series mostly up to 57.5 µM
Summary of the method: as §2

Tov112D = assay: as above; details: Gynecologic cancer cell panel viability, ATPlite luminescence, 48 h; series mostly up to 57.5 µM
Summary of the method: as §2

[1] = Drug repurposing screens with cells derived from glioblastoma tumor samples (AID 1345199); details: GBM patient neurospheres viability, ATP luminescence, 48 h; further: nearly all actives have a fitted effect of over 40% in size; further: potency means the concentration at half of the fitted maximal effect
Summary of the method: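 Primary testing used CD133+ neurospheres from four GBM patients, seven concentrations, 48 h exposure and ATP-based viability; confirmation added three slower-growing patient lines.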

[2] = at 45.9 µM (top of the series), tumour line B
[3] = at 45.9 µM (top of the series), tumour line D
[4] = at 46 µM (top of the series), tumour line A
[5] = at 46.1 µM (top of the series), tumour line C
On the % scale 0 is the no-effect control and ±100 the full control effect.

CC(C(=O)O)c1ccc2c(c1)Cc1cccnc1O2 (configuration not stated)
inactive: outcome (MCC-13) | outcome (MCC-26) | outcome (MKL-1) | outcome (MKL-2) | outcome (UISO) | outcome (WaGa) | outcome (C33A) | outcome (CAOV3) | outcome (CASKI) | outcome (Es-2) | outcome (HeLa) | outcome (Hek293T) | outcome (JEG-3) | Potency (OV90) | outcome (PA-1) | outcome (SKOV3) | outcome (Tov-21-G) | outcome (Tov112D) | activity, negative = cell killing [1, 2] 1.78% | activity, negative = cell killing [1, 3] -8.91% | activity, negative = cell killing [1, 4] -13.1% | activity, negative = cell killing [1, 5] -25.1%

CCN(CC)CCc1nc(-c2ccccc2)no1
inactive: outcome (MCC-13) | outcome (MCC-26) | outcome (MKL-1) | outcome (MKL-2) | outcome (UISO) | outcome (WaGa) | outcome (C33A) | outcome (CAOV3) | outcome (CASKI) | outcome (Es-2) | outcome (HeLa) | outcome (Hek293T) | outcome (JEG-3) | Potency (OV90) | outcome (PA-1) | outcome (SKOV3) | outcome (Tov-21-G) | outcome (Tov112D) | activity, negative = cell killing ([1]; at 20 µM (top of the series), tumour line C) -35.3% | activity, negative = cell killing ([1]; at 21.2 µM (top of the series), tumour line B) 0.0715% | activity, negative = cell killing ([1]; at 21.2 µM (top of the series), tumour line D) 5.97% | activity, negative = cell killing ([1]; at 21.3 µM (top of the series), tumour line A) -18.4%

O=C(O)c1ccc(OCCCOc2ccc(C(=O)O)cc2)cc1
inactive: outcome (MCC-13) | outcome (MCC-26) | outcome (MKL-1) | outcome (MKL-2) | outcome (UISO) | outcome (WaGa) | outcome (C33A) | outcome (CAOV3) | outcome (CASKI) | outcome (Es-2) | outcome (HeLa) | outcome (Hek293T) | outcome (JEG-3) | Potency (OV90) | outcome (PA-1) | outcome (SKOV3) | outcome (Tov-21-G) | outcome (Tov112D) | activity, negative = cell killing [1, 2] -4.79% | activity, negative = cell killing [1, 3] -29% | activity, negative = cell killing [1, 4] -33.4% | activity, negative = cell killing [1, 5] -12%

O=C(O)c1ccccc1C(=O)Nc1ccc(S(=O)(=O)Nc2nccs2)cc1
inactive: outcome (MCC-13) | outcome (MCC-26) | outcome (MKL-1) | outcome (MKL-2) | outcome (UISO) | outcome (WaGa) | outcome (C33A) | outcome (CAOV3) | outcome (CASKI) | outcome (Es-2) | outcome (HeLa) | outcome (Hek293T) | outcome (JEG-3) | Potency (OV90) | outcome (PA-1) | outcome (SKOV3) | outcome (Tov-21-G) | outcome (Tov112D) | activity, negative = cell killing [1, 2] -6.87% | activity, negative = cell killing [1, 3] -3.34% | activity, negative = cell killing [1, 4] -31.1% | activity, negative = cell killing [1, 5] 1.95%

CC(C)CCOC(=O)c1ccc(N(C)C)cc1
inactive: outcome (MCC-13) | outcome (MCC-26) | outcome (MKL-1) | outcome (MKL-2) | outcome (UISO) | outcome (WaGa) | outcome (C33A) | outcome (CAOV3) | outcome (CASKI) | outcome (Es-2) | outcome (HeLa) | outcome (Hek293T) | outcome (JEG-3) | Potency (OV90) | outcome (PA-1) | outcome (SKOV3) | outcome (Tov-21-G) | outcome (Tov112D) | activity, negative = cell killing [1, 2] -5.37% | activity, negative = cell killing [1, 3] -2.75% | activity, negative = cell killing [1, 4] -50% | activity, negative = cell killing [1, 5] -13.2%

CNc1c2c(nn1C)CCCC2
inactive: outcome (MCC-13) | outcome (MCC-26) | outcome (MKL-1) | outcome (MKL-2) | outcome (UISO) | outcome (WaGa) | outcome (C33A) | outcome (CAOV3) | outcome (CASKI) | outcome (Es-2) | outcome (HeLa) | outcome (Hek293T) | outcome (JEG-3) | Potency (OV90) | outcome (PA-1) | outcome (SKOV3) | outcome (Tov-21-G) | outcome (Tov112D) | activity, negative = cell killing [1, 2] -7.34% | activity, negative = cell killing [1, 3] -0.633% | activity, negative = cell killing [1, 4] -5.91% | activity, negative = cell killing [1, 5] -14.3%

CCN(CC)CC1CCCCN1CC(=O)N1c2ccccc2C(=O)Nc2cccnc21 (configuration not stated)
inactive: outcome (MCC-13) | outcome (MCC-26) | outcome (MKL-1) | outcome (MKL-2) | outcome (UISO) | outcome (WaGa) | outcome (C33A) | outcome (CAOV3) | outcome (CASKI) | outcome (Es-2) | outcome (HeLa) | outcome (Hek293T) | outcome (JEG-3) | Potency (OV90) | outcome (PA-1) | outcome (SKOV3) | outcome (Tov-21-G) | outcome (Tov112D) | activity, negative = cell killing [1, 2] -15.7% | activity, negative = cell killing [1, 3] -5.02% | activity, negative = cell killing [1, 5] -18.7%
active: Potency ([1]; tumour line A) 20 µM

CCN(CC)CCOC(=O)C(c1ccccc1)c1ccccc1
inactive: outcome (MCC-13) | outcome (MCC-26) | outcome (MKL-1) | outcome (MKL-2) | outcome (UISO) | outcome (WaGa) | outcome (C33A) | outcome (CAOV3) | outcome (CASKI) | outcome (Es-2) | outcome (HeLa) | outcome (Hek293T) | outcome (JEG-3) | Potency (OV90) | outcome (PA-1) | outcome (SKOV3) | outcome (Tov-21-G) | outcome (Tov112D) | activity, negative = cell killing [1, 2] -13.3% | activity, negative = cell killing [1, 3] -3.55% | activity, negative = cell killing [1, 4] -25.1% | activity, negative = cell killing [1, 5] -20.1%

CCCCOC(=O)c1ccc(N)cc1
inactive: outcome (MCC-13) | outcome (MCC-26) | outcome (MKL-1) | outcome (MKL-2) | outcome (UISO) | outcome (WaGa) | outcome (C33A) | outcome (CAOV3) | outcome (CASKI) | outcome (Es-2) | outcome (HeLa) | outcome (Hek293T) | outcome (JEG-3) | Potency (OV90) | outcome (PA-1) | outcome (SKOV3) | outcome (Tov-21-G) | outcome (Tov112D) | activity, negative = cell killing [1, 3] -24.9%
active: Potency ([1]; tumour line A) 11.2 µM | Potency ([1]; tumour line B) 12.6 µM | Potency ([1]; tumour line C) 16.4 µM

O=C(Cn1ccnc1[N+](=O)[O-])NCCO
inactive: outcome (MCC-13) | outcome (MCC-26) | outcome (MKL-1) | outcome (MKL-2) | outcome (UISO) | outcome (WaGa) | outcome (C33A) | outcome (CAOV3) | outcome (CASKI) | outcome (Es-2) | outcome (HeLa) | outcome (Hek293T) | outcome (JEG-3) | Potency (OV90) | outcome (PA-1) | outcome (SKOV3) | outcome (Tov-21-G) | outcome (Tov112D) | activity, negative = cell killing [1, 2] -12.6% | activity, negative = cell killing [1, 3] -6.24% | activity, negative = cell killing [1, 4] -16.3% | activity, negative = cell killing [1, 5] -12.1%

CC(C)=CCC/C(C)=C/CO
inactive: outcome (MCC-13) | outcome (MCC-26) | outcome (MKL-1) | outcome (MKL-2) | outcome (UISO) | outcome (WaGa) | outcome (C33A) | outcome (CAOV3) | outcome (CASKI) | outcome (Es-2) | outcome (HeLa) | outcome (Hek293T) | outcome (JEG-3) | Potency (OV90) | outcome (PA-1) | outcome (SKOV3) | outcome (Tov-21-G) | outcome (Tov112D) | activity, negative = cell killing [1, 2] -6.27% | activity, negative = cell killing [1, 3] 1.11% | activity, negative = cell killing [1, 4] -25.2% | activity, negative = cell killing [1, 5] 8.23%
